FBA Mtb inh – inhibitors of M. tuberculosis fructose-bisphosphate aldolase; P9WQA3; purified M. tuberculosis FBA, fluorescence read-out; inhibition, % at 1 µM; AID 588726; 360,000 tested, 2.3% active; in the data active = inhibition above about 27%;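 note: 0% = vehicle and 100% = reference inhibitor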
Mtb UGM inh – blocks M. tuberculosis UGM enzyme. P9WIQ1. purified UGM, fluorescence polarization probe displacement. inhibition, % at 10 µM. 320,000 tested, 0.06% active; in the data active = inhibition above about 10%, passing the limit was not always enough
Vc quorum ag – inducers of Vibrio cholerae quorum light production without autoinducers | 350,000 tested, 0.16% active | activation, % at 18.7 µM | AID 588436 | V. cholerae BH1578 lux reporter, luminescence, 6 h; in the data active = activation mostly above about 9.7%, no sharp cut-off
RecA splice inh – Mtb RecA intein splicing inhibition; P9WHJ3; cell-free RecA intein splicing, fluorescence; inhibition, % (test concentration not listed); 290,000 tested, 0.75% active; in the data active = inhibition above about 30%;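 note: 0% = vehicle wells and 100% = reference inhibitor control wells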
Rv3671c inh – inhibits the M. tuberculosis serine protease Rv3671c | P9WHR9 | 320,000 tested, 0.048% active | inhibition, % at 5.96 µM; in the data active = inhibition above about 38%;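 note: extracellular domain of Rv3671c used as enzyme; 0% = enzyme with DMSO and 100% = no enzyme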
Target sequence (P9WHR9 whole entry, looked up, the tested form may be a part): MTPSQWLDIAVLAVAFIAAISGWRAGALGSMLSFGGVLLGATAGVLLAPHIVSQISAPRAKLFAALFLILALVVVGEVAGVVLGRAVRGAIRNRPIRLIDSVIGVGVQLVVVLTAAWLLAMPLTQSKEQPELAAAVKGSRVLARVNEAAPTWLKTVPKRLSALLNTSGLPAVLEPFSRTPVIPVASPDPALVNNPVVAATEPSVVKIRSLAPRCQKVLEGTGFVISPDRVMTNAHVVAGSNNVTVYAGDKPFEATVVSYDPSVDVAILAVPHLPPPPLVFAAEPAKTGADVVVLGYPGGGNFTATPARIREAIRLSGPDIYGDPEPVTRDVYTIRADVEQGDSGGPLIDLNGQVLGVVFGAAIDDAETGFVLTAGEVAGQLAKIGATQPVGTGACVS
GDH-TPI counter – inhibits GDH-TPI coupling enzymes, artifact for Mtb FBA screen; GDH-TPI coupled enzyme counterscreen, NADH absorbance; inhibition, % at 4.8 µM; AID 588335; 360,000 tested, 1.2% active; in the data active = inhibition above about 30%;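 note: 0% = DMSO wells and 100% = wells lacking the enzyme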
Starred values were filed as active, the others as inactive. This is a sample that favours compounds with a hit; in the whole collection about 4.1% have one here.

`Cc1cc(C(=O)N/N=C/c2ccc([N+](=O)[O-])o2)c(C)o1` gave FBA Mtb inh 0.8, Mtb UGM inh 2.0, Vc quorum ag -0.3, RecA splice inh 8.1, Rv3671c inh 0.5 and GDH-TPI counter 40.5*.
For O=C(N/N=C/c1cc(Cl)cc([N+](=O)[O-])c1O)c1ccc2c(c1)OCO2 the results were FBA Mtb inh -4.7, Mtb UGM inh 4.3, Vc quorum ag inactive, Rv3671c inh 0.5 and GDH-TPI counter 17.1.
Screening CCOC(=O)c1ccc(NS(=O)(=O)c2c(C)nc3sccn3c2=O)cc1 returned FBA Mtb inh 1.5, Mtb UGM inh 2.2, Vc quorum ag -0.2, RecA splice inh -1.6, Rv3671c inh -6.0 and GDH-TPI counter 35.1*.
Screening CC1=NN(c2cccc(Cl)c2)C(=O)C1 returned FBA Mtb inh 0.5, Mtb UGM inh 1.2, Vc quorum ag -0.2, RecA splice inh 94.4*, Rv3671c inh -182.1 and GDH-TPI counter 7.4.
`CCOc1ccc(/C=N/NC(=O)c2nnn(-c3nonc3N)c2COc2ccc(F)cc2)cc1` gave FBA Mtb inh 0.6, Mtb UGM inh 2.5, Vc quorum ag -0.4, RecA splice inh -0.2, Rv3671c inh -0.8 and GDH-TPI counter 12.9.
`COc1ccc(/C=C/C(=O)NC(=S)Nc2ccc(S(=O)(=O)Nc3ccc(OC)nn3)cc2)cc1` gave FBA Mtb inh 0.0, Mtb UGM inh -1.9, Vc quorum ag -1.4, RecA splice inh 1.6, Rv3671c inh -14.5 and GDH-TPI counter 39.0*.
Cc1cccc(Nc2nc(N)nc(N)c2N=O)c1 was read as FBA Mtb inh -1.2, Vc quorum ag inactive and GDH-TPI counter 30.7*.
Screening O=C(N[C@@H]1CCC(=O)N(CC[C@H](Sc2ccccc2)c2ccccc2)CC1)OCc1ccccc1 returned FBA Mtb inh -0.4, Mtb UGM inh 0.4, Vc quorum ag 1.2, RecA splice inh 8.5, Rv3671c inh -5.9 and GDH-TPI counter 13.8.
For COc1ccc(C(=O)CSc2cc(C)[nH]c(=O)n2)cc1 the results were FBA Mtb inh -4.1, Mtb UGM inh 3.1, Vc quorum ag -0.3, RecA splice inh 5.1, Rv3671c inh 0.4 and GDH-TPI counter 7.0.
COc1ccc(N=CC2=C(O)c3ccccc3C2=O)c(OC)c1 was read as FBA Mtb inh 19.0, Mtb UGM inh -1.7, Vc quorum ag inactive, RecA splice inh 12.8, Rv3671c inh 1.1 and GDH-TPI counter 6.6.
CC(=O)c1ccc(OCC(O)CN(C)CCOc2ccc(Br)cc2)cc1 (configuration not stated) was read as FBA Mtb inh 1.2, Mtb UGM inh 0.3, Vc quorum ag 1.9, RecA splice inh 1.6, Rv3671c inh -10.8 and GDH-TPI counter 7.4.
`CCc1sc(C(=O)Nc2cccnc2)cc1Br` gave FBA Mtb inh 1.3, Mtb UGM inh 0.2, Vc quorum ag -0.4, RecA splice inh 2.2, Rv3671c inh -0.6 and GDH-TPI counter 4.8.
Screening c1ccc2c(c1)cc1ccc3cccc4ccc2c1c34 returned FBA Mtb inh 33.9*, Vc quorum ag inactive and GDH-TPI counter 8.8.
Screening COc1ccc(CC(=O)OCC(=O)Nc2ccc(F)cc2)cc1 returned FBA Mtb inh -1.4, Vc quorum ag -1.9 and GDH-TPI counter 2.1.
`NC(=O)c1ccccc1N/C=C/C(=O)c1ccc(F)cc1` gave FBA Mtb inh 20.0, Vc quorum ag 1.0, RecA splice inh -6.4 and GDH-TPI counter 19.8.
CCOc1ccc(C2C=C(c3ccc(C)cc3)Nc3ncnn32)cc1 (configuration not stated) was read as Mtb UGM inh -4.1, RecA splice inh -437.2 and Rv3671c inh 1.2.
`COCCn1c(SCC(=O)N2CCCC2)nnc1-c1ccco1` gave FBA Mtb inh -2.4, Mtb UGM inh 1.0, Vc quorum ag -0.2, RecA splice inh 0.1, Rv3671c inh -3.0 and GDH-TPI counter -7.4.
`N#CC(C#N)=C1C=CC=CN1/C(=C\c1ccco1)C(=O)c1ccc(Cl)cc1` gave FBA Mtb inh 4.4, Mtb UGM inh -1.0, Vc quorum ag -3.4, Rv3671c inh -39.9 and GDH-TPI counter 44.4*.
Screening CSc1ccc(/C=C(\NC(=O)c2ccco2)C(=O)N2CCCCC2)cc1 returned FBA Mtb inh -3.2, Mtb UGM inh -0.3, Vc quorum ag inactive, RecA splice inh 1.2 and GDH-TPI counter 37.1*.
For CS(=O)(=O)N(CC(=O)N/N=C/c1cccc2c1OCCO2)c1ccccc1Br the results were FBA Mtb inh 14.7, Mtb UGM inh -1.0, Vc quorum ag inactive, RecA splice inh 1.2, Rv3671c inh 1.7 and GDH-TPI counter 5.1.
O=C(/C=C/c1ccc([N+](=O)[O-])cc1)OCC(=O)c1ccc[nH]1 was read as FBA Mtb inh 3.0, Mtb UGM inh 1.4, Vc quorum ag inactive, Rv3671c inh 5.1 and GDH-TPI counter 18.9.
COc1cc(/C=N/NC(=O)/C(=C\c2ccc([N+](=O)[O-])cc2)NC(=O)c2ccccc2)cc(OC)c1O was read as FBA Mtb inh -1.5, Mtb UGM inh -4.4, Vc quorum ag -0.3, RecA splice inh -1.5, Rv3671c inh 11.1 and GDH-TPI counter 43.1*.
`CC(C)N(C(=O)CSc1n[nH]c(=O)n1CCc1ccccc1)C(C)C` gave FBA Mtb inh -0.8, Mtb UGM inh -1.5, Vc quorum ag -0.2, RecA splice inh -2.5, Rv3671c inh 0.7 and GDH-TPI counter -5.9.
Screening CC[n+]1c(/C=C/N(C)c2ccccc2)oc2ccccc21 returned FBA Mtb inh -1.0, Mtb UGM inh -2.8, Vc quorum ag -0.5, RecA splice inh -5.0, Rv3671c inh -1.5 and GDH-TPI counter 67.6*.
Screening CCN(CC)CCCN(Cc1cc2cc3c(cc2[nH]c1=O)OCO3)C(=O)Nc1ccccc1OC returned FBA Mtb inh 12.1, Mtb UGM inh -0.5, Vc quorum ag 0.7, RecA splice inh 7.6, Rv3671c inh -2.3 and GDH-TPI counter 31.6*.
For CC(C)(O)[C@@H]1Cc2c(ccc3ccc(=O)oc23)O1 the results were FBA Mtb inh active, Mtb UGM inh -1.1, Vc quorum ag inactive, RecA splice inh -4.1, Rv3671c inh 7.5 and GDH-TPI counter 11.9.
`CNC(=O)c1cc2c(s1)-c1ccccc1CC2` gave FBA Mtb inh active, Mtb UGM inh -2.4, Vc quorum ag -0.6, RecA splice inh 1.4, Rv3671c inh -0.6 and GDH-TPI counter 16.6.
`CCN(CC)c1ccc2cc(S(=O)(=O)c3ccc(C)cc3)c(=O)oc2c1` gave FBA Mtb inh -0.1, Mtb UGM inh 30.1*, Vc quorum ag -0.2, RecA splice inh -73.2, Rv3671c inh -7.0 and GDH-TPI counter 6.9.
For O=C(N/N=C/c1ccc(-c2ccccc2[N+](=O)[O-])o1)[C@H]1C[C@@H]1c1ccccc1 the results were FBA Mtb inh -0.4, Mtb UGM inh -0.1, Vc quorum ag -0.2, RecA splice inh 42.0*, Rv3671c inh -33.2 and GDH-TPI counter 1.1.
